Screening results (PubChem)
HCV inhibitor – qHTS Assay for Inhibitors of Hepatitis C Virus (HCV) | Potency, µM (titrated, usually from 41.8 µM), actives largely listed as inhibitors | 340,000 tested, 3.4% active | Huh7.5.1 HCVcc-Cre infection, luciferase reporter, 44 h; active = well fitted inhibition curve with a large enough effect; inconclusive = small, poorly fitted or top-dose-only effect, or another doubt; inactive = no such curve, though single readings can be large or run the other way
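Reporter virus HCVcc-Cre (~0.5 moi) infects cells exposed to compound; seeding density 1,000 cells/well with 4 h settling beforehand. Luminescence, 15 sec read, taken 44 h post-infection following a 15 min RT substrate incubation.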
FMDV antiviral – High Throughput Screening for Foot and Mouth Disease Virus Antivirals. FMDV antiviral cell-based qHTS. AID 1159524, 2015. 410,000 tested, 1.2% active. Potency, µM (doses to about 57.9 µM), hits mostly inhibitors; calls by dose curve; tested in HEK293T cells; also: read-out not given here; nearly all actives have a fitted effect of over 45% in size
HCMV antiviral – qHTS Assay for inhibitors of the human cytomegalovirus (HCMV) | HFF cells, HCMV-luciferase reporter, 72 h; hits give low values | activity change, negative = inhibition, % at 57.5 µM | 410,000 tested, 4.5% active | AID 1259415, 2018; in the data active = activity change below about -60%; inconclusive = no clear call, values can overlap the other calls; inactive = above about -39%
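Screen run at 2 compound doses on HFFs infected with reporter HCMV, MOI 1 PFU/cell. Luciferase activity from cell lysates at 72 h post infection gave inhibition relative to buffer-only and Salinomycin wells.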
Marburg entry inh – qHTS for inhibitors of binding or entry into cells for Marburg Virus | Marburg virus pseudotyped entry inhibition, cell reporter | Potency, µM (titrated, usually from 37.8 µM), usual class: inhibitors | 300,000 tested, 1.8% active; calls by dose curve; tested in HEK293 cells
SARS PLpro yeast – qHTS of Yeast-based Assay for SARS-CoV PLP | S. cerevisiae expressing SARS-CoV PLpro, growth rescue | Potency, µM (series often up to 32.9 µM), hits mostly activators | 330,000 tested, 0.19% active | AID 485353, 2010; calls by dose curve; also: nearly all actives have a fitted effect of over 55% in size
Lassa entry inh – qHTS for Inhibitors of binding or entry into cells for Lassa Virus; 300,000 tested, 1.2% active; AID 540256, 2011; Lassa virus pseudotype entry inhibition, cell reporter; Potency, µM (doses to about 37.9 µM), hits mostly inhibitors; calls by dose curve; tested in HEK293 cells; also: nearly all actives have a fitted effect of over 50% in size
Numbers stand for hits; 0 = inactive; ? = inconclusive; - = no result shown; + = active, no number; ! = not active in a repeat. Sampled rows, rich in hits. Any-hit rate of the full collection: about 8%.

SMILES	HCV inhibitor	FMDV antiviral	HCMV antiviral	Marburg entry inh	SARS PLpro yeast	Lassa entry inh
COCCCC/C(=N\OCCN)c1ccc(C(F)(F)F)cc1	16µM!	0	0	10µM	0	6.5µM
COc1ccc(-c2nc(NC(=O)c3c(C)noc3C)sc2C)cc1	?	?	-60.5	0	0	?
O=C(Nc1ccc2c(c1)C(=O)OC2)c1ccc(C(F)(F)F)cc1	0	0	0	0	0	0
CCOC(=O)c1ccc(NC(=O)NC2CC3CCC(C2)N3)cc1 (centres undefined)	17.8µM	0	0	-	0	-
C=CC[C@@H](CC(=O)N(CCO)Cc1ccccc1)C(=O)N[C@@H](COC(=O)[C@@H](CC=C)Cc1ccc(F)cc1)Cc1c[nH]c2ccccc12	?	0	0	-	0	-
Cc1ccc(-c2nnc(N3CCN(C(=O)CN4C(=O)c5ccccc5C4=O)CC3)c3ccccc23)cc1	0	0	0	0	-	0
O=C(N1CCN(c2cccc(Cl)c2)CC1)C1(c2cccs2)CCOCC1	?	35µM	?	?	0	?
O=C(C1CCN(S(=O)(=O)N2CCOCC2)CC1)N1CCN(c2ccc(F)cc2)CC1	?	0	-74	0	0	0
O=C(Nc1ccc(N2CCN(C(=O)c3ccccc3)CC2)cc1)c1ccc([N+](=O)[O-])o1	?	?	-101	-	0	-
C/C(=N\NC(=O)c1ccc(Cn2cc(Br)cn2)o1)c1cccc(NC(=O)C(C)(C)C)c1	0	0	?	?	0	0
Cc1ccccc1Oc1cc(-n2ncc(Cl)c(Cl)c2=O)ncn1	?	4.47µM	-105.3	?	0	?
Cc1cc(C)cc(C(=O)N2CCN(c3ccccn3)CC2)c1	0	0	0	0	0	0
CCCCCCCCCCCCCCCC[n+]1ccc(/C=N/O)cc1	?	?	-97	4.5µM	0	6.5µM
COc1ccc(NC(=O)c2cn(-c3ccccc3)nc2-c2cc3ccccc3o2)cc1	0	0	?	?	0	0
CCn1c(C)nc2cc(C(=O)NNC(=S)Nc3ccccc3)ccc21	0	0	?	?	0	4.47µM
CSCC[C@H](NC(=O)OC(C)(C)C)C(=O)N/N=C/c1ccc2nccnc2c1	0	0	0	3.2µM	0	0
CN(CC(=O)Nc1cccc(S(=O)(=O)N2CCCC2)c1)CC(=O)Nc1ccc(F)c(F)c1F	?	0	0	?	-	?
COc1ccc(-c2c([C@H]3[C@H]4C=CC[C@@H](C)[C@@H]4C(=O)N3Cc3ccccc3)ccc3ccccc23)cc1	7.08µM	?	?	-	0	-
COc1ccc(C(c2nnnn2Cc2ccccc2)N2CCN(c3nc4ccccc4s3)CC2)cc1 (centres undefined)	?	0	0	?	0	11µM
O=C(Cc1ccccc1F)Nc1ccc2c(c1)CCC2	0	0	0	?	0	0
Cc1cccc(NC(=O)c2nc(S(C)(=O)=O)ncc2Cl)c1	-	25µM	-108	-	-	?
C[C@H]1CCC(=O)N([C@H](COc2ccccc2)Cc2ccccc2)CC1	0	0	?	-	0	-
O=C1CCC2=C(CC(O)=C(O)C2)O1	-	-	-	0	-	-
Cc1ccc(NC(=O)CN(C)CC(=O)Nc2cccc(F)c2)cc1S(=O)(=O)N1CCCCCC1	?	25.1µM	-65.9	?	0	?
COc1ccc(-c2ccnc(-n3ncc(C(=O)NC(C)(C)CO)c3C3CC3)n2)cc1F	-	0	-	-	-	-
SMILES	HCV inhibitor	FMDV antiviral	HCMV antiviral	Marburg entry inh	SARS PLpro yeast	Lassa entry inh
CCOc1ccccc1C1Nc2ccccc2-c2nnc(SCc3ccccc3)nc2O1 (centres undefined)	-	0	0	0	-	0
Cc1nn(Cc2ccc(C(=O)NN)cc2)c(C)c1Cl	0	0	0	?	0	0
COCC(=O)NC1CC2CCC(C1)N2C(=S)Nc1ccccc1C(=O)OC (centres undefined)	0	0	-83	0	0	0
CCCNCC1C(Oc2ccc(Cl)cc2Cl)C(=O)N1c1cccc(C)c1C (centres undefined)	31.6µM	?	-90.3	-	0	-
CC(NC(=O)Cc1ccc(-c2ccccc2)cc1)c1ccccc1 (centres undefined)	14µM	0	0	0	0	?
CN(CCCC(=O)O)S(=O)(=O)c1ccc2c(c1)C(=O)c1cc(S(=O)(=O)N(C)CCCC(=O)O)ccc1-2	0	0	0	-	0	-
O=C1N(Cc2cccnc2)C[C@@H]2C[C@@H](c3cccc(OC4CCCC4)c3)N3CCC[C@@]123	12.6µM	0	?	0	0	0
Cc1ccc(NC(=O)CCc2nc3cccnc3n2-c2ccccc2)cc1Cl	-	0	?	0	-	0
COc1cc(/C=C2\CCC(C)C3=C(c4cc(OC)c(OC)c(OC)c4)C(C#N)=C(N)OC32)cc(OC)c1OC (centres undefined)	?	?	0	?	-	11µM
Cn1cnc(S(=O)(=O)N2CCC(C(=O)Nc3ccc(Cl)c(C(F)(F)F)c3)CC2)c1	-	?	-75.9	-	-	0
Cc1nn(Cc2ccc(C(=O)Nc3ccccc3F)cc2)c(C)c1Cl	0	0	-62	-	0	-
O=C(COc1cccc2c1CCN(Cc1ccc(Br)cc1)C2=O)N1CCOCC1	11.2µM	?	0	?	0	?
O=C(CCC1N=C2c3ccccc3N=C(SCC(=O)NCC3CCCO3)N2C1=O)NCc1ccc(F)cc1 (centres undefined)	0	0	0	-	0	-
O=C(OCn1ncc(Br)c(Br)c1=O)c1c(F)cccc1F	2.8µM	-	-	0	0	-
CCc1c(C)sc2c1CCN(C(=O)Nc1cc(C)cc(C)c1)C2c1ccccc1 (centres undefined)	-	0	0	-	-	0
CN(C(=O)CSc1nc2ccccc2n1CC(=O)NCc1ccc(F)cc1)c1ccc(F)cc1	-	0	?	-	-	0
Cc1ccc(OCCCC(=O)Nc2sc3c(c2C(N)=O)CCC(C)C3)cc1 (centres undefined)	-	0	0	-	-	0
CC(=O)OC1C[C@@]2(C)C(c3ccoc3)OC(=O)C3O[C@@]32[C@]2(C)C(OC(C)=O)CC3C(C)(C)C(OC(C)=O)CC(OC(C)=O)[C@@]3(C)C12 (some centres undefined)	-	0	-	-	-	-
Cc1ccc(NS(=O)(=O)c2cc(-c3n[nH]c(=O)c4ccccc34)ccc2C)cc1	?	0	?	5.01µM	0	?
O=[N+]([O-])c1ccccc1-c1ccc(/C=N/n2cnnc2)o1	-	0	0	?	0	0
COC(=O)c1c(C)[nH]c(C(=O)OCC(=O)c2ccc(C)s2)c1C	11.2µM	0	0	?	0	?
O=C(Nc1ccc2oc(=O)ccc2c1)c1ccc(-c2cccc(Cl)c2)o1	10µM	0	-64.4	-	0	-
O=C(N/N=C/c1cccc2ccccc12)C(=O)N1CCCC1	0	0	-71.2	0	0	0
OCCCc1cn(Cc2ccccc2)c2ccccc12	0	0	0	0	0	0
Cc1ccc(-c2nnc(SCCC(=O)N3CCOCC3)o2)cc1	0	0	-100.5	0	0	?
COc1ccccc1C(=O)Nc1nc2cc3c(cc2s1)OCCO3	?	0	-	-	0	-
O=[N+]([O-])c1cc(C(F)(F)F)cc([N+](=O)[O-])c1N1CCN(S(=O)(=O)c2ccccc2)CC1	?	?	0	0	0	0
COc1ccc(CNCCC(c2ccc(F)cc2)c2ccc(OC(C)C)cc2)cc1OC (centres undefined)	?	0	-97	?	0	?
Fc1ccccc1N1CCN(C(c2cccs2)c2nnnn2CCc2ccccc2)CC1 (centres undefined)	?	0	0	?	0	?
CC(O)(COc1ccccc1)c1ccc2c(c1)CN(Cc1cccn1-c1ccccn1)CCO2 (centres undefined)	-	0	-	-	-	-
